# In the library only some 1.2% were active in any assay of this set; here they are far more common.
# Platelet DG rel: inhibitors of platelet dense granule secretion, primary screen, cell-based, MLPCN, human platelets; human platelet-rich plasma, SFLLRN dense granule ATP release, luminescence; AID 1663, 2009; hit rate 0.22% among 300,000; inhibition, %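 (compounds screened at 7.5 µM in platelet-rich plasma)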;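 active means mean replicate score, as percent of positive control, at or above 50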
# GRK2 aptamer HTS: compounds blocking aptamer binding on GRK2 – biochemical, human GRK2, bead flow cytometry, HTS, primary screen. FAM-aptamer displacement from GRK2. inhibition of aptamer binding, % at 10 µM. hit rate 0.59% among 330,000;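 active means inhibition of aptamer binding above 40%, roughly 3 SD of noise, on plates passing a quality check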;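 further: median bead fluorescence of bound FAM aptamer so fluorescent compounds give negative values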
# beta cell repl: inducers of MIN6 beta-cell proliferation, primary screen, ATP luminescence, uHTS; MIN6 cells proliferation, ATPlite luminescence, 48 h; cells starved in 0.2% serum; 100% = growth in 10% serum; proliferation, % at 10 µM; hit rate 0.29% among 330,000; AID 2380, 2010;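 active means compounds whose signal lies at least 3.5 SD above the mean of all wells on their plate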;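 further: 0% = DMSO-treated cells in low-serum medium and 100% = 10% serum control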
# NTR1 ag: agonists of human NTR1, primary screen, imaging, U2OS cells, beta-arrestin-GFP, high content; Neurotensin receptor type 1 (Homo sapiens), P30989; NTR1-U2OS beta-arrestin-GFP spot imaging, agonist mode; activation, % at 20 µM; hit rate 0.17% among 330,000;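 active means activation at or above 40% of the spot to cytoplasm intensity ratio, with at least 20 cells analyzed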;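 further: 0% = DMSO without peptide and 100% = 100 nM NTR1 peptide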
# GRK2 CP1: GRK2 aptamer-displacing inhibitors, retest, confirmation, biochemical, cherry pick 1, bead flow cytometry; shares compounds with GRK2 aptamer HTS; bead-bound GRK2, FAM-aptamer displacement; aptamer displacement, % at 10 µM; hit rate 4% among 2,000;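 active means aptamer displacement above 40%, near three times the noise of non-fluorescent compounds, on plates passing quality checks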;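 further: negative values mostly reflect intrinsic compound fluorescence rather than true enhancement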
# Aptamer quench 1: fluorescent aptamer quenching in GRK2 counter-screen dose response; shares compounds with GRK2 aptamer HTS; Fluorescent RNA aptamer beads, flow cytometry; stronger effect = higher value; fluorescence change (kMESF span), kMESF (no concentration beside the values); 110 tested, under 10 active; AID 504521;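 active means compounds whose bead fluorescence drops by more than 37 kMESF across the dose range, marking them as dye quenchers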
# Aptamer quench SP: aptamer fluorescence quenching in GRK2 counter-screen | shares compounds with GRK2 aptamer HTS | 2,000 tested, under 10 active | Carboxyfluorescein RNA aptamer on beads, flow cytometry quenching; stronger effect = lower value | fluorescence response (% of DMSO), % at 10 µM;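 active means compounds that quench the bead-bound fluorescent RNA probe, cutting fluorescence to under half of the solvent control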;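 further: counterscreen run without GRK2 so only probe quenching by compound is measured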
# Starred values were filed as active, the others as inactive; · = not tested or not shown.
SMILES,Platelet DG rel,GRK2 aptamer HTS,beta cell repl,NTR1 ag,GRK2 CP1,Aptamer quench SP,others
CC(CCc1ccccc1)NCc1cccc2ccccc12 (configuration not stated),0.6,0.0,-4.3,0.4,·,·,
Cc1[nH]c(=S)c(C#N)c(C)c1Cc1ccccc1,-1.6,4.0,-2.9,0.4,·,·,
Cc1ccc(S(=O)(=O)N2CCN(C(=O)COC(=O)CCOc3ccccc3)CC2)c(C)c1,·,63.0*,-2.3,-0.1,-2.7,99.9,
COc1ccccc1-[n+]1c(C)cc(/C=C2\Sc3ccccc3N2C)cc1C,-3.0,68.0*,-6.2,-3.6,61.5*,162.4,Aptamer quench 1=-2
COc1ccc(S(=O)(=O)N2CCOC23CCN(S(=O)(=O)c2ccccc2)CC3)cc1,17.7,0.0,2.3,-1.0,·,·,
Cc1ccc(CNC(=O)/C=C/c2ccc(S(=O)(=O)NCc3ccco3)cc2)cc1,-1.0,0.0,-3.6,4.0,·,·,
C=C(C)CSc1nc2sc3c(c2c(=O)n1-c1ccc(C)cc1)CCN(C)C3,-2.2,·,-5.3,8.6,0.1,100.6,
COc1ccc(S(=O)(=O)N2CCc3cc4c(cc3C2C)OCCCO4)cc1 (configuration not stated),1.8,0.0,-2.4,2.2,·,·,
CCN(CC)Cc1cc(C(=O)O)c(C)o1,12.2,1.0,1.3,-1.2,·,·,
OC[C@@H](O)[C@H](O)C(/C=N/Nc1ccccc1)=N\Nc1ccccc1,-1.0,40.0,-0.5,-0.2,0.3,96.2,
CN1CCN(c2ccc(-c3cccc(NC(=O)COc4ccccc4)c3)nn2)CC1,14.9,0.0,-4.3,0.1,-11.3,95.8,
CC(C)CC1NC(=O)N(CC(=O)Nc2cc(S(=O)(=O)N3CCOCC3)ccc2Cl)C1=O (configuration not stated),·,5.0,-0.7,1.9,·,·,
O=C(Nc1ccc(F)cc1F)c1csc(-c2ccncc2)n1,0.0,2.0,1.1,-0.4,·,·,
CCCCC(=O)Nc1ccc(C(=O)NNC(=S)NC(=O)c2ccco2)cc1,-3.9,0.0,-1.9,-0.6,·,·,
Cc1ccc2c(c1)c1c(n2CC(O)CNC(CO)(CO)CO)CCCC1 (configuration not stated),-1.2,0.0,0.5,-0.9,·,·,
CN(Cc1ccccc1)C(=O)c1[nH]cnc1C(=O)Nc1cccc(Cl)c1,·,0.0,-2.5,2.5,0.8,102.0,
Cc1ccc(S(=O)(=O)c2cnc3cc(C)nn3c2N)cc1,15.5,0.0,-5.1,-1.4,·,·,
O=C(Nc1cccc(Cn2cccn2)c1)c1cc2c(s1)CCCC2,-3.5,94.0*,-1.9,5.0,-1.0,94.5,
CCOc1ccc(NC(=O)c2cc3ccccc3cc2O)cc1,-3.1,28.0,-5.5,5.5,10.3,100.0,
CCOC(=O)Cn1cc(/C=C/[N+](=O)[O-])c2ccccc21,-0.8,0.0,-2.4,2.1,·,·,
Cc1ccc2cc(CN(Cc3nnnn3Cc3ccco3)CC3CCCO3)c(=O)[nH]c2c1C (configuration not stated),-0.1,64.0*,-1.6,0.6,-13.4,104.1,
Nc1nc(O)c(N=Nc2ccc(S(N)(=O)=O)cc2)c(=O)[nH]1,-0.7,44.0*,-0.8,0.2,4.3,97.5,
O=C(c1cccc2ccccc12)C1CCCN(C(=O)c2ccc(N3CCOCC3)cc2)C1 (configuration not stated),-6.0,3.0,-3.0,3.2,-2.2,100.3,
CNC(=O)c1[nH]cnc1C(=O)Nc1cccc(Cl)c1,·,91.0*,-1.3,-0.1,93.3*,98.1,Aptamer quench 1=4
COc1ccc(OC)c(CNC(=O)c2ccc(C)c(NC(=O)C3=C(C)OCCS3)c2)c1,3.6,0.0,0.9,-0.1,-0.4,101.0,
Cc1ccc(NC(=O)c2nc[nH]c2C(=O)N2CCC(C)CC2)cc1,1.9,0.0,-3.1,14.8,·,·,
CCC(C)(C)NC(=O)c1ccc2c(c1)S(=O)(=O)c1ccccc1C2=O,·,54.0*,0.0,-5.5,-0.8,98.8,
CN1CCN(c2ccc(-c3cccc(NC(=O)COc4ccc(Cl)cc4Cl)c3)nn2)CC1,-9.0,0.0,-7.3,1.3,·,·,
O=C(O)CCCN1C(=O)/C(=C\c2ccccc2OCc2ccccc2)SC1=S,8.7,2.0,-2.6,0.9,·,·,
COc1ccc(CCNC(=O)CSc2nc3scc(-c4ccccc4)c3c(=O)[nH]2)cc1,·,0.0,-5.3,1.1,·,·,

# Bioassay records: PubChem, several laboratories
